# mHTT CaM bind: inhibitors of human mutant huntingtin-calmodulin interaction; AlphaScreen His-mHTT/GST-CaM binding, luminescence; 190,000 compounds, 3.6% hits; inhibition, % at 15 µM; AID 1671202; P42858
# Pf apPOL inh: Pf-apPOL DNA polymerase inhibition; Recombinant Pf-apPOL, molecular beacon fluorescence, 1.5 h; inhibition, % at 10 µM; 210,000 compounds, 0.25% hits; AID 1794808
# Hits are given with their value; – = inactive; · = no result shown; ! = not active in a repeat. A selection: hits, their analogues and other compounds. The true share with any hit is near 3.5%. Rule as the data show it: active = inhibition above about 50%; inactive = the rest.
SMILES,mHTT CaM bind,Pf apPOL inh
CC(C)(Oc1ccc(Cl)cc1)C(=O)N1CC(c2nc(-c3ccccn3)no2)C1,–,–
C=CCc1cccc2cc(C(=O)OCC(=O)c3ccc(Br)cc3)c(=O)oc12,–,–
O=C(Nc1nc2c(s1)CCC2)C1CCCN1S(=O)(=O)c1ccc(F)cc1 (stereo not drawn),–,–
Cn1c(C(=O)NCCN2CCCCC2)cc2c1CCN(Cc1ccc(F)cc1)C2,–,–
O=C(Cc1csc(NC(=O)C2CCCC2)n1)Nc1nc(-c2cccnc2)cs1,–,–
CN(C)CCC(c1ccc(Cl)cc1)c1ccccn1 (stereo not drawn),·,–
O=C(NCCc1c[nH]c2ccccc12)C(c1ccccc1)n1cccc1 (stereo not drawn),96,–
O=C(NC(Nc1ccc([N+](=O)[O-])cc1)C(Cl)(Cl)Cl)c1cccc(Cl)c1 (stereo not drawn),100,–
COc1cc(C(CCN2CCOCC2)c2c(OC)cc(OC)c3ccc(=O)oc23)cc(OC)c1OC (stereo not drawn),–,–
CCOC(=O)C1C(=O)C=C(c2ccc(OC)c(OC)c2)CC1c1c(F)cccc1Cl (stereo not drawn),–,–
COc1ccc(C2CC(c3ccc(-c4ccccc4)cc3)Nc3nnnn32)cc1 (stereo not drawn),64.0,–
COc1ccccc1-c1nc(C2CCN(C(=O)c3ccccc3)CC2)no1,–,–
COc1nn(C)cc1C(=O)Nc1nnc(COc2ccccc2)o1,65.7,–
O=C(c1ccc(S(=O)(=O)N2CCCCC2)cc1)N1CCN(c2ccccc2)CC1,100.2,–
O=C1S/C(=C\c2cccc(Cl)c2)C(=O)N1CN1CCOCC1,–,–
Clc1cc(Cl)c(NN=Cc2cc(Cl)sc2Cl)c(Cl)c1,·,–
COc1cc(/C=C2/SC(=Nc3ccccc3Cl)NC2=O)cc(OC)c1,–,–
CCN(CC)S(=O)(=O)c1ccc(C)c(C(=O)Nc2ccccc2)c1,–,–
Cc1nnc(-c2ccccn2)[nH]c1=O,·,–
Cc1cccc(NC(=O)N2CCc3[nH]cnc3C2c2ccncc2)c1 (stereo not drawn),–,–
CCC(=O)Nc1cccc(-c2noc(C3CCCN(C(=O)c4cc5ccccc5[nH]4)C3)n2)c1 (stereo not drawn),59,–
Cc1ccccc1-n1c(=O)n(CC(C)C)c(=O)c2c1ncn2Cc1ccc(F)cc1,75.1,–
CC(=O)N1CCN(CC(=O)N2N=C(c3ccc(C)cc3)CC2c2ccc(C)cc2)CC1 (stereo not drawn),71.2,–
COc1ccc(/C=C2\C(=O)Nc3ccc(Br)cc32)cc1,–,–
COc1ccc(C(=O)Nc2nnc(-c3ccccc3)o2)cc1OC,–,–
SMILES,mHTT CaM bind,Pf apPOL inh
O=C(Nc1cccc(N=Cc2cc(Br)ccc2O)c1)c1ccco1,–,–
CC(Oc1ccc(Cl)cc1Cl)C(=O)NC(C)(C)C (stereo not drawn),–,–
CS(=O)(=O)N1CCN(c2ccc([N+](=O)[O-])c(NCc3ccc(Cl)cc3)c2)CC1,56,–
N#Cc1c(-c2ccc3c(c2)OCO3)nc(N2CCCCC2)[nH]c1=O,62,–
COc1ccc2nc(SC(=O)c3ccccc3)nc(C)c2c1,100.0,–
Cc1ccc(C(=O)C=CNc2cc(C(F)(F)F)cc(C(F)(F)F)c2)cc1,·,–
CCCC1N=C(c2ccc(Cl)cc2)CC(c2cccc(OC)c2O)N1 (stereo not drawn),52,–
COCCN1CCC(CNC(=O)Nc2cccc(OC)c2OC)CC1,–,–
COc1ccc(CNC(=O)c2ccc3c(c2)NC(=O)C2CCCCN32)c(OC)c1 (stereo not drawn),–,–
COc1cc(C=C(C#N)C(N)=S)cc(OC)c1OC,·,–
CCNC(=O)CN1CCN(Cc2ccc3c(c2)OCO3)CC1,–,–
O=C(NCC1CC1)c1cn2c(n1)CCCC2,–,–
CCOc1ccc(N2CC(c3nnc(NC(=O)c4ccccc4)o3)CC2=O)cc1 (stereo not drawn),82.3,–
O=C1NC(=O)/C(=C/c2cc([N+](=O)[O-])ccc2Cl)S1,–,–
COc1cc(C(CC(=O)N2CCOCC2)c2c(OC)cc(OC)c3c(-c4ccccc4)cc(=O)oc23)cc(OC)c1OC (stereo not drawn),–,–
CC(=NS(=O)(=O)c1ccc(C)cc1)N1CCOCC1,–,–
O=C(COc1ccccc1F)Nc1nnc(C2CCCCC2)o1,63,–
Cc1cc(C)cc(S(=O)(=O)NCCC2CCN(C(=O)c3ccccc3)CC2)c1,–,–
CC1C(=NO)C(C)C(c2ccc(N(C)C)cc2)NC1c1ccc(N(C)C)cc1 (stereo not drawn),76,–
Cc1ccc(C)c(C(=O)N2CCC(c3nc(C(=O)N4CCCC4)c(C)o3)CC2)c1,–,–
COCOCCn1cc(CN2CCS(=O)(=O)N(Cc3ccc(-c4ccc(F)cc4)cc3)C(CC(C)C)C2=O)nn1 (stereo not drawn),69.4,–
CC1CCCN(CN2C(=O)C3(OCC(CO)([N+](=O)[O-])CO3)c3ccccc32)C1 (stereo not drawn),–,–
COCCN=C1Nc2ccccc2NC12CCCN(S(=O)(=O)c1cccs1)C2 (stereo not drawn),–,–
Nc1ccc(-c2cc(-c3ccccc3)nc(-c3ccc(N)cc3)n2)cc1,–,–
O=C1OC(c2ccc(F)cc2)=C/C1=C/c1ccc(Cl)c([N+](=O)[O-])c1,–,–
SMILES,mHTT CaM bind,Pf apPOL inh
O=C(c1ccccc1)c1ccc2c(c1)Cc1ccccc1-2,·,–
COCCCNC(=O)CC1CCN(C(=O)c2sc(-c3ccc(C)cc3)nc2C)CC1,–,–
Cc1c(Cl)cccc1NC(=O)C1CC(=O)N(c2ccccc2)C1 (stereo not drawn),–,–
CCc1ccc(NC(=O)c2cncc(-c3ccc(C)cc3)c2)cc1,–,–
CC(=O)Nc1ccc(SCCN2CCN(CCc3ccccc3)CCC2=O)cc1,–,–
O=C1c2ccccc2C(=O)c2c1oc1c3c(ccc21)OCN(Cc1cccnc1)C3,94.0!,–
Cc1ccc(Oc2nccnc2SCC(=O)Nc2ccc(C)c(C)c2)cc1,–,–
Cc1ccc(NC(=O)CCN2CCN(C/C=C/c3ccccc3)CC2)cc1,–,–
O=C1Nc2ccccc2SC1c1ccccc1 (stereo not drawn),·,–
Clc1nc(C(Cl)(Cl)Cl)nc2ccccc12,100.0,–
O=[N+]([O-])c1cccc(NC2OCC(O)C(O)C2O)c1 (stereo not drawn),–,–
CC(C)c1ccc(NC(=O)C2CC2c2ccccc2)cc1 (stereo not drawn),–,–
CC(=O)Nc1cc(C(=O)NCCN2CCc3ccccc3C2)c2ccc(C)nc2c1,–,–
Cc1cc(C)c(S(=O)(=O)NCCn2c(C)cc3ccccc32)c(C)c1,62,–
COc1cccc(N=Cc2cc([N+](=O)[O-])cc(OC)c2O)c1,76,–
O=C(NCc1cccc(F)c1)C1CCN(c2cncnc2N2CCCC2)CC1,–,–
COc1ccc(-c2noc(C3CCCN3C(=O)NC3CCCC3)n2)cc1 (stereo not drawn),–,–
CCOC(=O)c1ccc(NC(=O)C(C)n2nc(-c3ccc(OC)cc3)ccc2=O)cc1 (stereo not drawn),–,–
